Laboratory results: PubChem BioAssay AID1347426 (Functional Genomics Laboratory (NCATS/FGL), 2020)
Out of some 31,000 sequences screened, about 1,400 (4.5%) were called active. Many of the other results were omitted from the sample, so actives are more common in it than they were. Unmarked numbers belong to inactive results.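 The calls were made as follows: active = median seed-adjusted z-score above 1 or below -1; inactive = the rest.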

Test: Novel Modifiers of Survival Motor Neuron (SMN) Protein: Gene Identification via Genome-wide siRNA Screen;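 also: luminescence tracks full-length SMN protein made from the SMN2 reporter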
Conditions: HEK293T SMN2-luciferase reporter, siRNA knockdown, 72 h; actives lie on both sides
Method in brief: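 Luciferase signal, proportional to full-length SMN made from an SMN2 cDNA reporter in stable HEK293T cells, was read 72 h after siRNA reverse transfection. Values were expressed as MAD scores after non-targeting-control normalization and log10 conversion; seed analysis flagged off-targets.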

Sequence	median seed-adjusted z-score
GCAUUCACCAGAACGAGAATT against RIMS1	0
CCACGUGAUAAAUCAAGAATT against PRPF4B	-2.29 (active)
GGAAUGUGGUAACAGGAGATT against GMPR2	0.232
GGAUGAGUACAGAUUUACATT against CLPX	-0.0436
CAACGACCGGAGGUAUAAATT against BPGM	0.408
GCAUAGAUGUGGAUAGCUUTT against CFTR	-1.23 (active)
GAUUACUUCUUGACUAUCATT against OCRL	-0.545
UCCCAGUUCUGAUACAUAUTT against SAE1	0.831
GGAUCAUCAUGGAAUUGUATT against PTK2B	1.71 (active)
GAAUUUGCGAUGUACUUAATT against CSNK1A1	-0.608
ACGAGUACAUCAACGAGUATT against ABCA2	-1.18 (active)
CGAUAUAUGUGAUAUGCGUTT against ZNF740	-0.914
GAUUCAUGCAUUGAUCACATT against UBE2Z	0.0572
GGAUCCUGGUGAUAAGAGATT against QRICH1	-1.04 (active)
GAAUGCAUGUGAUCACCUATT against SF3B14	-1.26 (active)
GACUUGGAGUUUCAGGCAATT against XPC	-0.564
AGGUGUUCAUCGGCGUAAATT against GRHL3	-0.0434
AGAGGAUCAAGGUUUUAAATT against APBA2	1.66 (active)
GGACCAUAAUCAAUGUAGATT against ZNF585A	-0.168
GUGUGAGGGUUGAACUCAATT against EGLN1	2.05 (active)
GCUUUAACGUGUCUGUGCATT against SLC25A5	-0.0501
GUACAAUACAAACACUUAATT against ORC4L	-0.286

Sequence	median seed-adjusted z-score
UGAUGGUUGUGACAAUUGUTT against SUPT4H1	-1.01 (active)
AUAUAACACUUCUACUCUUTT against CMA1	-0.0475
CCAACGACCUGGUUAUGAATT against FBP1	-0.221
CACCUACUCUGACAACCAATT against HSPA1L	-1.27 (active)
CAGUAAGAAGGGUUCAAUATT against BTK	-0.0648
CAAUGUUAGGAGUCAGUCATT against ACTL6A	1.11 (active)
GCCUGAAUGCAGCCCAGUUTT against SP2	-0.617
CCUGGAUCCAAAUAGCGAATT against SMARCA2	-0.458
GAUCAUUGAGAACACGUAUTT against RNF121	-0.53
CGCAUCCAAGAGUACCUUUTT against ZNF229	-0.497
GCAUCUUCACCAAAGUCAUTT against RHEBL1	-0.268
GAAAGACUUGUUUAUAUUATT against ADRB1	1.06 (active)
GGUCCAACAUGCAAUCCAATT against EDEM3	0.119
CAGUGGAUGUUAUUCCUCATT against RNF128	-0.377
CCUCAAUACUCCGCAAAUATT against NMNAT2	-1.58 (active)
GAGAGAUAUUGAUCGACUUTT against ARG2	-0.796
GAAACGAUAUGAAUGUAAATT against ZNF491	0.0642
GGAGUAAACCUCACUGACATT against TMPRSS5	1.25 (active)
CAGUUAUACUCAGAAGAGATT against ZNF155	0.698
UGACCUUUCCUAUCUAUAATT against MCART6	0.714
ACAUCUGCCUGAUCUCAUATT against INDO	0.0511
GAAGUUUACUUAUCUGGGUTT against PRKAB1	0.536

Sequence	median seed-adjusted z-score
CCAUCUGCUUUCCCGAGUATT against GNAZ	-0.604
CCUAUUUGGUGUUAACAUATT against DIRAS1	-0.751
GGAUGAAAAAUACCGGUGUTT against UGT8	0
GCACCUCUACAGGAACUUUTT against TSC2	1.11 (active)
GCUGCUUCAGACUACCAAATT against TXNDC9	-0.176
AGACAGCUGCGAAUCUGGATT against MEFV	0
UGAAGAUGAGGGACCCUAATT against LOXL4	-0.591
GGCUAUGCAGGUCCACUGUTT against DDR1	-0.166
CCAAGAUGCGAUCCUCCAATT against HOXA4	0.194
CCAUCUAGAGUAUCACGCATT against CYGB	-0.34
AACUCGCAGUGGUUCAAUUTT against TXNDC8	-0.281
GGAGAUGUAUUGGUGAGAATT against CYP3A5	0.0516
CACUCGAAGCAGUUUGGAATT against SMS	0.186
GCGUGAAUGAGGUGGAUUATT against ETNK2	-0.74
AAGAAGAAGUGGACACUGATT against FGFRL1	-0.111
GGAUGGACAUGUCAAAUCUTT against RBL1	-0.0547
GGCAUCCGCUUGUACUACATT against DBH	0.337
GGAAGUCUCUUGUCUGCAATT against RNASEL	0
AGAUCGACUUGAUCGUGCATT against CDK10	0.327
AGAUCGCUGUCAAAACCCUTT against GFOD1	0.923
GAAUAACUGCUGCUUGUAATT against TTRAP	-0.33
CAACCAUCCCAUGUCUGUUTT against NMNAT2	-1.58 (active)

Sequence	median seed-adjusted z-score
GACCGAGAAGUACCGCUGATT against HBZ	-0.0054
CCAUGUACGUCAUCCCAUUTT against PCK1	-0.401
AGGCCCUAGUGCUCAGAUATT against MMS19	0.0142
GCUUUGACCUUCUUAGCAATT against SMARCAL1	-0.145
GAAUAAAAACGACCUCUUUTT against LZTR1	0.293
GGAGAAGAAUGAGCAACUUTT against ADAM19	0.0996
CAAUCAGCAGAGUUACAUUTT against CPEB3	0.086
CAAUCCAACUAGUAGUUCATT against SP4	-0.088
GGUUAUACUCGGGCAGAGATT against NDUFS5	-1.35 (active)
AGGAGUCCCUAAUGCUACATT against TRIM74	0.0932
GGUGUGCGGUUCAUCUUCATT against ILVBL	0.343
CAUUCAGCUUGUCACGUCATT against THOC4	-1.54 (active)
ACGUGGAAGUGACCCGGAATT against MTX1	-0.159
UGUUAAGCUUCAUCAGUAUTT against MRGPRX1	-0.188
GCAUAGGCCCAGUAACUUATT against SLC25A34	-0.256
AGAUGUACAACGACCCAAATT against AGBL4	0.487
GCCUCGAGCCUAUUCGUUATT against PCDHB4	0.00998
GUGUAAAACUUGUCAGCGATT against WT1	0.236
GCAAGACUUUUGGUCGAAATT against ZNF816A	0.39
GACUUUGACAAAGCGAUUATT against SPTAN1	-0.233
CUCCUGAGAUAAUAAUGAATT against RFC3	0.733
GGUUGAAGAUGGUACUCCUTT against ADAMTS20	1.44 (active)

Sequence	median seed-adjusted z-score
CAACCAUGUUCAGUAUAGATT against SPINK9	0.392
CUCUCAGACAAGCUACUGATT against CCL27	0
CCAUCGAUGAUGACUGUAATT against ETFB	0.0669
GUUCGAAUCAAGAACCCUATT against NT5C3	-0.456
CAUUGCAAGUUGUUCUUGATT against GJA4	-0.18
GCAAAGAUAGAAGAAGAUATT against DDI2	1.27 (active)
GCCUGACUGUAACACCCAATT against TXN2	0.87
GCAUCUGAAGACUCAGGCATT against TAZ	0.0549
GAAUUGCUCCUAAUGUCAATT against MYB	0.307
GAGUUCGUCGAAUCCCAAATT against SETMAR	0.191
GAACAACACCAACAUAAGATT against SMOC1	0.0453
CGGAAGGACAGACAAGUAATT against SIGLEC9	0
GAAUAAUGCUUAUGCUAGATT against CLIC6	-0.00828
CGAAUAUGAUGAAGAUGUUTT against PHF17	1.01 (active)
CUUUUGCCUGUAGCCCAUATT against GCS1	0.819
CAGCUGCUAUCAGAACGGATT against APBA2	1.66 (active)
GGAUGCUUCUGAAUAGAAATT against BIRC7	-1.44 (active)
GAGUGAUAUGAAACGGAAATT against NVL	0.701
GUGUUUAAGGGCUUUUGAATT against CBR3	0.057
CCAUUAACGAGCUGCUUAATT against PLK1	-2.57 (active)
